Hits are enriched below; roughly 4.3% of the tested compounds scored in any of these assays.
FAS TE block = blocks the thioesterase domain of human fatty acid synthase. recombinant FAS-TE, OMFH fluorogenic substrate, fluorescence endpoint. inhibition, % at 15 µM. 360,000 tested, 0.67% active;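 active = compounds whose normalised, plate-corrected inhibition of enzyme fluorescence in the single-dose primary screen is 50% or more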
NadD block = blocks S. aureus nicotinate mononucleotide adenylyltransferase; purified NadD enzyme, colorimetric absorbance read-out; inhibition, % at 20 µM; 360,000 tested, 0.78% active; in the data active = inhibition above about 26%
rCAG binder = r(CAG) repeat RNA binding; inhibition, % at 3 µM; TO-PRO-1 dye displacement fluorescence; AID 651821; 370,000 tested, 1.3% active;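 active = inhibition above the plate cutoff, the mean of all test compounds on that plate plus 3 SD, cut at about 35% in these data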;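 note: higher means more dye released from RNA so lower well fluorescence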
NR3A LBD binder = NR3A (human) ligand-binding domain modulation; NR3A LBD differential scanning fluorimetry, Tm shift; 0% = protein alone, 100% = glycine-bound protein; Tm shift relative to glycine control, % at 25 µM; 340,000 tested, 2.5% active; AID 1259313;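 active = melting temperature shift of at least 10% of the positive control shift, at one fixed dose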
Each line names hits and unclear results; the compound was inactive in the other large screens.

O=C(COc1ccccc1Br)c1ccc2c(c1)OCO2	none
O=C(O)CCSc1nc2ccc(Br)cc2[nH]1	NR3A LBD binder 13
Cc1nonc1CN(C)C(=O)CC1C(=O)NCCN1Cc1ccccc1F (stereo unspecified)	NR3A LBD binder 11
O=C(Nc1ccccc1Cl)Oc1ccc(Cl)cc1Cl	NR3A LBD binder 10
COC(=O)[C@]12C[C@H](CC(=O)NCc3cccs3)C(=O)N(Cc3ccccc3)C1=C[C@H](C(C)C)O[C@@H]2C1CC1	none (no result: FAS TE block, NadD block, NR3A LBD binder)
Cc1ccc(-n2c(C)cc(C(=O)CN3CCOCC3)c2C)cc1C	NR3A LBD binder 18
O=C(NNc1ccc([N+](=O)[O-])cc1)C1C2CCCCC21 (stereo unspecified)	none
CC(=NNC(=O)CSc1nnc(-c2ccccc2)n1-c1ccccc1)c1cccc([N+](=O)[O-])c1	none (no result: FAS TE block, NadD block, NR3A LBD binder)
CCCCOc1ccc(/C=C/C(=O)NCCc2nc3ccccc3[nH]2)cc1	NR3A LBD binder 12
CCOC(=O)N/N=C/c1c[nH]c2ccccc12	none
N#CCC(=O)Nc1ccc(C(=O)OCC(=O)Nc2ccccc2Sc2ccccc2)cc1	NR3A LBD binder 16
O=C(CNC(=O)c1ccccc1)OCc1cccc([N+](=O)[O-])c1	none
Cc1ccc(Cl)cc1N1CCN(C(=O)Cc2cn(C)c3ccccc23)CC1	none
CCN1CCc2c(sc(NC(=O)Nc3ccc(Cl)c(Cl)c3)c2C(N)=O)C1	NR3A LBD binder 18
CCOC(=O)CNCCC(=O)c1ccc(Br)cc1	NR3A LBD binder 22
O=c1c(O)c(-c2ccc(O)cc2)oc2cc(O)cc(O)c12	NR3A LBD binder 13
CCOC(=O)N(C)C[C@H]1OCc2cn(nn2)CCCC(=O)N([C@@H](C)CO)C[C@@H]1C	none (no result: FAS TE block, NadD block, NR3A LBD binder)
COc1ccc(C2CC(=O)c3c(C)nc(N4CCN(c5ccccc5)CC4)nc3C2)cc1 (stereo unspecified)	NR3A LBD binder 727
Cc1ccc(OCc2nnc(SCC(=O)Nc3cccc4ccccc34)n2Cc2ccco2)cc1	none (no result: FAS TE block, NadD block, NR3A LBD binder)
Clc1cccc2sc(N3CCN(c4ccccc4)CC3)nc12	NR3A LBD binder 18
O=C(CN1CCC(NC(=O)c2ccc(F)cc2)CC1)NCc1ccccc1F	none
O=C(NC(Cc1ccccc1)C(=O)O)/C(=C\c1cccc([N+](=O)[O-])c1)NC(=O)c1ccco1 (stereo unspecified)	none
Cc1cccc([C@@H]2[C@@H]3C(=O)N(Cc4ccccc4)C(=O)[C@@H]3[C@]3(C)C(=O)N(c4cccc(Cl)c4)C(=O)N23)c1	none
CCOC(=O)[C@@H]1[C@H]2COc3ccc(Br)cc3[C@@H]2N2C(=O)N(c3ccc(Br)cc3)C(=O)[C@]12C	FAS TE block 72
c1ccc(-c2c[nH]c3cccc(C4CCCCC4)c23)cc1	none (no result: FAS TE block, NadD block, NR3A LBD binder)
Cc1cc(NC(=O)CCc2c[nH]c3ccccc23)ccc1Nc1cccnc1	none (no result: FAS TE block, NadD block, NR3A LBD binder)
Cc1ccc(S(=O)(=O)c2nnn3c2nc(N2CCCCC2)c2ccccc23)cc1	none
CC(C)C(=O)Nc1cccc(NC(=S)NC(=O)c2ccc3c(c2)OCO3)c1	NR3A LBD binder 12
COCCCNC(=O)c1ccc(Cn2c(=O)c3ccccc3n(Cc3ccc(Br)cc3)c2=O)cc1	none (no result: FAS TE block, NadD block, NR3A LBD binder)
Cc1ccc(NC(=O)c2cc3cccc([N+](=O)[O-])c3[nH]2)cc1	NR3A LBD binder 33
CCCc1cc(=O)n(-c2nc3ccccc3s2)[nH]1	none
O=C(NC(NC(=S)Nc1ccc(Cl)cc1)C(Cl)(Cl)Cl)c1ccco1 (stereo unspecified)	NR3A LBD binder 13.4
Cc1ccc(S(=O)(=O)N2CCC3(CC2)OCCN3S(=O)(=O)c2cccs2)cc1	none
CCOC(=O)C1=CCN(S(=O)(=O)c2ccccc2C)C1c1ccc(Br)cc1 (stereo unspecified)	none (no result: NR3A LBD binder)
C/C(N)=C(/C#N)C(=O)CSc1nnc(-c2ccccc2Br)o1	none
COc1ccc(C(=O)Nc2ccc(Nc3ccccc3)cc2)cc1Br	NR3A LBD binder 24
FC(F)(F)c1ccc(Cn2ccc3ccc(-c4ccc5ccn(Cc6ccccc6)c5c4)cc32)cc1	none (no result: FAS TE block, NadD block, NR3A LBD binder)
COc1cccc(-c2ccc(NC(=O)C3CCCN(CCCn4cccn4)C3)cc2)c1 (stereo unspecified)	NR3A LBD binder 10.3
COc1ccc(Nc2nc(C)c3ccccc3n2)cc1	NR3A LBD binder 38
Cc1csc(NC(=O)CCCC(=O)O)c1-c1nc2ccccc2s1	none
O=C(Nc1ccc2nn(-c3ccccc3)nc2c1)c1cccs1	NR3A LBD binder 25
CC(=O)Nc1ccc2oc(-c3ccccc3)nc2c1	none
COc1ccc(Nc2nc(Cl)nc(Nc3ccc(OC)cc3)n2)cc1	NR3A LBD binder 17
Cc1cccc(OCc2nnc(N)s2)c1C	NR3A LBD binder 12
COC(=O)c1cccc(NC(=O)NC(=O)c2ccccc2Cl)c1	none
CCn1c2ccccc2c2cc(NC(=O)CSc3nnc(C4CC4)n3Cc3ccco3)ccc21	NadD block 32
COc1cccc(NC(=O)C2CCOC2=O)c1 (stereo unspecified)	none
NS(=O)(=O)c1ccc(NC(=O)COC(=O)c2cn(-c3ccccc3)nc2-c2ccccc2)cc1	NR3A LBD binder 22
CCOc1ccccc1OCc1nn2c(COc3ccccc3)nnc2s1	NR3A LBD binder 14
Cc1ccc(C(=O)CSc2nc3ccccc3o2)cc1	NR3A LBD binder 17
COc1ccc(Cl)cc1C(=O)Nc1ccc(NC(=O)c2ccco2)cc1	NR3A LBD binder 17
O=C(c1cccc(F)c1F)N(Cc1ccccn1)CC1CCCO1 (stereo unspecified)	none (no result: FAS TE block, NadD block, NR3A LBD binder)
COc1ccc(S[C@]2(C(=O)N(C)C)CC(=O)N(C(=O)Nc3ccc(C)c(Cl)c3)[C@@H]2c2ccc(OC)cc2)cc1	none (no result: FAS TE block, NadD block, NR3A LBD binder)
CN(C(=O)COC(=O)COc1ccc2c(c1)CCC2)c1c(N)n(Cc2ccccc2)c(=O)[nH]c1=O	NR3A LBD binder 18
CCc1nnn2c1Cn1c3ccccc3c(=O)n1[C@@H](C(C)C)C2	none (no result: FAS TE block, NadD block, NR3A LBD binder)
CCCCN(C)C(=O)CN1C(=O)C2CCCCN2C(=O)c2ccccc21 (stereo unspecified)	none (no result: FAS TE block, NadD block, NR3A LBD binder)
Cc1cc(S(=O)(=O)N2CCOCC2)ccc1OCC(=O)Nc1ccc(F)cc1	none
Cc1ccc(NS(=O)(=O)c2cc(C(=O)Nc3cccc([N+](=O)[O-])c3)ccc2C)cc1	NR3A LBD binder 21
COc1ccc(NC(=O)c2cc3ccc(O)cc3o/c2=N\O)cc1	NR3A LBD binder 36
O=C(NCc1c(F)cccc1F)C1CCC(CNS(=O)(=O)c2cccc3cccnc23)CC1 (stereo unspecified)	none (no result: FAS TE block, NadD block, NR3A LBD binder)
CCOC(=O)C(C)On1c(-c2cccc(Cl)c2)nc2ccc([N+](=O)[O-])cc21 (stereo unspecified)	NR3A LBD binder 10
O=C1N=c2ccccc2=C1c1sc(=S)n(-c2ccc(O)cc2)c1O	NR3A LBD binder 29.0
COC(=O)[C@]12C[C@H](CC(=O)NCc3ccc(OC)c(OC)c3)C(=O)N(Cc3ccc(Cl)cc3Cl)C1=C[C@H](C1CCCC1)O[C@@H]2C	none (no result: FAS TE block, NadD block, NR3A LBD binder)
COc1ccc(CNC(=O)C(c2ccc(C)cc2)N(Cc2cccs2)C(=O)c2ccc3c(c2)OCCO3)cc1 (stereo unspecified)	none
